Consider 15 molecules from PubChem BioAssay (NCI).

About 83,000 compounds went through this panel and 20% of them were active in at least one assay; those are over-represented in the sample as a whole.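 Growth was measured after 48 h exposure to one concentration of compound in 96-well plates. Values under 10 count as active.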 A number with no mark means an inactive call. The source made the active and inactive calls.

The subject of the assay is HL-60(TB) leukemia. As to the kind of experiment: NCI-60 one-dose screen, 48 h (100 = growth as untreated, 0 = no growth, -100 = all killed). As to conditions: 10 µM unless noted.
On to `O=C1c2ccccc2C(=O)N1CCCCNc1ccccc1`, for which the growth is 5.16% (active).
In the case of `COc1cc2nc(Sc3sc(N)nc3C)n(-c3ccc(Oc4ccccc4)cc3)c(=O)c2cc1OC` it was 78.9%; in that of `CC(=O)c1cccs1`, 130%.
In the case of `O=C1C(=O)N(CCCCn2cc(-c3ccccc3)nn2)c2ccccc21` it was 118%; in that of `Cc1ccc(S(=O)(=O)NCCNc2nccc(-c3c(-c4ccc(O)cc4)nc4sccn34)n2)cc1`, 155%; in that of `NS(=O)(=O)Oc1ccc(NC(=O)C2CCCCCC2)cc1`, 99.2%.
As for `CN(C)CCCC1(c2ccc(F)cc2)OCc2cc(-c3ccc(C(F)(F)F)nc3)ccc21` (stereo not given), the growth is 43.1%.
In the case of `COc1ccc(C(=O)O)cc1.[Ag]`, the growth was -46% (active).
In the case of `CC1(C(=O)O)CCC(N)(C(=O)O)C1(C)C` (stereo not given) it was 101%; in that of `COc1c(C)c2c(c(O)c1C/C=C(\C)CCC(=O)O)C(=O)OC2`, 45.6%.
To `C=C1C(=O)O[C@@H]2[C@@H]3O[C@@](C)(CC/C=C(\C)CCC[C@@H]2C)[C@H](O)C[C@@H]13` belongs 14.4%; to `C=C1C(=O)O[C@H]2[C@H]1CC/C(COC(=O)/C=C\C(=O)NCc1ccc(Cn3c(=O)sn(CCCC)c3=O)cc1)=C\CC[C@@]1(C)O[C@@H]21`, -45.6% (active); to `COc1ccc(-c2cn[nH]c2-c2cc(OC)c(OC)c(OC)c2)cc1`, -21.2% (active).
In the case of `O=C(Nc1cccc(Cl)c1)c1ccc(Cl)cc1Cl` it was 92%; in that of `CCCCCCCCCCCCC1CCC/C=C\CCC(=O)O1` (stereo not given), 88.6%.
